Laboratory results reported in PubChem BioAssay AID1259417 (TB Discovery Research, Infectious Disease Research Institute, 2018).
Among all 1,100 compounds or so, about 760 (69%) were called active. How the calls were made is not given here. The set was probably picked from earlier hits. Some of the results follow.

Test: M. tuberculosis growth inhibition, HTS (AID 1259417);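 further: bacteria grown with compound for 5 days at 37 °C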
Details: stronger effect = higher value, concentration not given here
[1] = M. tuberculosis DsRed fluorescence growth inhibition
[2] = M. tuberculosis growth inhibition

SMILES	inhibition [1]	inhibition [2]
CCOC(=O)COc1ccc2c(=O)c(-c3ccccc3)coc2c1	96% (active)	97%
O=C(CCNc1cccc(Cl)c1)c1ccco1	97.7% (active)	96.8%
COc1ccc(CCNc2nc(-c3ccccn3)cs2)cc1OC	89.5% (active)	78%
Cc1ccc(S/C=C\C(=O)c2ccccc2)cc1	36.8% (active)	37.6%
O=C(Nc1nnc(-c2ccc(F)cc2)o1)c1ccc(Br)s1	66.4% (active)	78.5%
C=CCc1cc(Cl)ccc1OCCCCn1ccnc1	100% (active)	100%
COC(=O)COc1ccc(-c2ccccc2)cc1	48.7% (active)	85.1%
COc1ccc(-c2nnc(SCC(=O)Nc3ccc([N+](=O)[O-])cc3)o2)cc1	23.1% (active)	88.8%
Cc1nc2ccccn2c1C(=O)NCc1ccc2c(c1)OCO2	99.7% (active)	99.6%
Cc1cc2ncn(CCOc3ccc(Cl)cc3)c2cc1C	88.3% (active)	95.9%
O=C(CSc1nnc(-c2ccccc2Br)o1)N1CCc2ccccc2C1	24.1% (active)	31.3%
Clc1ccc(OCCCNCc2ccccc2)c2ccccc12	-2.3% (inactive)	-30%
CCCCCCCCOC(=O)c1c(CSC(=N)N)n(C)c2cc(Br)c(OC(C)=O)cc12	26.7% (inactive)	4.13%
O=C(Oc1ccccc1)c1ccc(S(=O)(=O)N2CCCCC2)cc1	12% (active)	46.3%
CCOC(=O)CSc1nc(C#N)c(SCC(=O)OCC)s1	31.4% (active)	80.2%
O=C(CSc1ccc(Cl)cc1)Nc1ccc(Br)cn1	2.64% (active)	38%
O=C(Nc1nnc(-c2ccc3c(c2)CCCC3)o1)c1ccc(Cl)cc1Cl	-1.63% (inactive)	-9.7%
CC(C)Cn1c(N2CCN(Cc3ccc(Cl)c(Cl)c3)CC2)nc2c1c(=O)[nH]c(=O)n2C	7.43% (active)	34.1%
O=C(NCc1ccco1)c1cc([N+](=O)[O-])cc([N+](=O)[O-])c1	97.8% (active)	93.5%
Cc1ccc(-c2nn(-c3ccccc3)cc2CNCc2ccccc2)cc1	33.4% (active)	66.5%
COC(=O)COc1ccc2c(=O)c(-c3ccccc3OC)coc2c1	16.1% (active)	38.3%
CN(c1ccccc1)c1nc(N2CCCC2)nc(-n2ccnc2)n1	57.3% (active)	34.7%
Cc1nc2ccc(C(=O)OCc3cccc(F)c3)cc2nc1C	19.1% (active)	60.3%

SMILES	inhibition [1]	inhibition [2]
CCOC(=O)CSc1nnc(-c2cc(OC)c(OC)c(OC)c2)o1	85.2% (active)	90.4%
O=Cc1ccc2oc3nc4n(c(=O)c3c(=O)c2c1)CCCS4	96.9% (active)	95.6%
COc1ccc2[nH]cc(CCNC(=S)Nc3ccc(Nc4ccccc4)cc3)c2c1	-2.93% (inactive)	-13.6%
O=C(CNCCN1CCOCC1)Nc1sc2c(c1C(=O)Nc1ccccc1)CCC2	100% (active)	100%
Cc1ccc(C(=O)NCCC2=CCCCC2)cc1Br	86.6% (active)	67.2%
CCC(C)c1ccc(OCCCCn2ccnc2)cc1 (stereo not drawn)	100% (active)	100%
O=C(OCc1nnc(-c2ccccc2)o1)c1cc(-c2cccs2)nc2ccccc12	83.3% (active)	100%
COc1ccc(-c2c(C)oc3cc(OCC(=O)OC(C)C)ccc3c2=O)cc1OC	13.8% (active)	67.7%
COC(=O)COc1ccc2c(=O)c(-c3ccccc3Cl)c(C)oc2c1	74.9% (active)	95.5%
Cc1ccc(Sc2ccc(C=O)o2)cc1	-0.277% (inactive)	24.1%
CCOc1ccc(NC(=O)CSc2nnc(-c3ccccc3Cl)o2)cc1	13.5% (inactive)	-1.29%
Cc1c(OC(=O)c2ccccc2Cl)ccc2c1CCCC2	7.92% (inactive)	16.4%
CCOC(=O)c1sc(NC(=O)c2c(F)c(F)c(F)c(F)c2F)c(C(=O)OCC)c1C	93.8% (active)	88.9%
COc1ccc(OC)c(NC(=O)c2cc3cc(Br)ccc3oc2=O)c1	9.39% (active)	46.5%
CC(Sc1nnc(N)s1)C(=O)Nc1nc2c(s1)CCCC2 (stereo not drawn)	18.7% (inactive)	26%
COC(=O)c1ccc(NC(=O)CC23CC4CC(CC(C4)C2)C3)cc1	5.38% (inactive)	-0.346%
CN(C)c1ccc(Nc2nc(-c3ccc(O)cc3O)cs2)cc1	36% (active)	10.8%
O=C(Nc1cccc(Br)c1)c1ccc([N+](=O)[O-])s1	6.23% (inactive)	3.28%
O=C(Nc1nc(-c2ccccc2)c(-c2ccccc2)o1)c1ccc(F)cc1	93.6% (active)	93.3%
O=c1c2cccc3c2c(nn1CCN1CCCCC1)-c1ccccc1-3	-22.6% (active)	56.2%
O=S1(=O)C=C(Sc2nnc(-c3ccccc3)o2)c2ccccc21	100% (active)	101%
O=C(Nc1cccc(Br)c1)c1ccc(-c2ccc(Cl)cc2)o1	8.23% (inactive)	21%
Cc1ccc(C)c(-c2nnc(NC(=O)C3COc4ccccc4O3)o2)c1 (stereo not drawn)	66.1% (active)	90%

SMILES	inhibition [1]	inhibition [2]
c1ccc(CCNc2nc(-c3ccccn3)cs2)cc1	87.2% (active)	86.6%
CCOC(=O)Cn1nnc(-c2ccc(OCc3ccccc3C)cc2)n1	91.8% (active)	96.9%
O=C(NCc1nnc2c3ccccc3c(-c3ccccc3)nn12)c1ccc(Cl)cc1	15.3% (inactive)	-15.9%
CC(C)(C)n1cnc2cc(NC(=O)c3ccc(Cl)cc3)ccc21	19.9% (inactive)	28.4%
Clc1cc(Br)ccc1OCCCCn1ccnc1	99.4% (active)	99.4%
CCOC(=O)COc1ccc2c(C)c(-c3ccc(OC)c(OC)c3)c(=O)oc2c1	10.3% (active)	36.5%
Cc1c(Cl)ccc2sc(N(CCCn3ccnc3)C(=O)C=Cc3cccs3)nc12	99.5% (active)	99.5%
COc1ccccc1-c1c(C)oc2cc(OCC(=O)OCc3ccccc3)ccc2c1=O	28.7% (active)	62.9%
Cc1sc(NC(=O)c2cc3ccccc3oc2=O)c(C(=O)OC(C)C)c1C	6.18% (inactive)	28.3%
Cc1ccccc1C(=O)Nc1nnc(-c2ccco2)o1	47.6% (active)	71.5%
CCOC(=O)Cn1cc(C=C(C#N)c2nc3ccc(OC)cc3[nH]2)c2ccccc21	-3.18% (inactive)	0.813%
O=C(Nc1ccc(Cl)c(C(F)(F)F)c1)c1csc2c1CCCC2	1.18% (inactive)	-27.8%
CC(C)(C)c1ccc(C(=O)Nc2sc3c(c2C(=O)NCC2CCCO2)CCCC3)cc1 (stereo not drawn)	12.8% (inactive)	-13.4%
O=C(CCc1ccccc1)Nc1nnc(-c2ccc(Cl)s2)o1	10% (inactive)	26.7%
CCCC(=O)Nc1nnc(-c2cc(C)ccc2C)o1	10.9% (active)	48.8%
O=C(COc1ccc(-c2ccccc2)cc1)OC1CCCCC1	26.1% (active)	58.6%
CCOC(=O)c1ccc(NC(=O)CSc2nnc(-c3ccc(OC)cc3)o2)cc1	18.2% (active)	56.7%
Brc1ccc(-c2nn(-c3ccccc3)cc2CNCc2ccccc2)cc1	23.1% (active)	39.4%
CCCCOC(=O)CSc1nc(N)c(C#N)c(-c2ccc(OC)cc2)c1C#N	4.48% (active)	30.9%
O=C(c1ccccc1)c1ccc(OCC(O)Cn2cnc3ccccc32)cc1 (stereo not drawn)	-0.545% (inactive)	-3.24%
Cc1ccc(C)c(C(=O)Nc2nnc(-c3cc(C)ccc3C)o2)c1	87.9% (active)	74.7%
O=C(Oc1cccc2cccnc12)c1ccc(Cl)c(S(=O)(=O)N2CCOCC2)c1	100% (active)	101%
O=C(COc1ccc(C(=O)NCc2ccccc2)cc1)OC1CCCCC1	37.7% (active)	52.9%

SMILES	inhibition [1]	inhibition [2]
CC(Oc1ccc(C(=O)NC2CCCCC2)cc1)C(=O)OCc1ccccc1Cl (stereo not drawn)	51% (active)	69.4%
CCOC(=O)c1cnc(-n2nc(C)cc2C)nc1Nc1ccc(OC)cc1	54% (active)	30.7%
COc1ccc(OCC(=O)Nc2ccc(I)cc2C)cc1	22% (active)	56.8%
O=C(Nc1nnc(C2CCCCC2)s1)c1sc2ccccc2c1Cl	0.622% (inactive)	-19.5%
CSc1nc2nc3c(c(=O)n2[nH]1)CCCC3	23.8% (active)	41.7%
CN(Cc1nc2ccccc2c(=O)[nH]1)Cc1nc2ccsc2c(=O)[nH]1	97.2% (active)	96.7%
O=C(CSc1ccc(Br)cc1)Nc1ccccc1F	1.79% (active)	46.4%
CCOC(=O)COc1ccc(C(=O)Nc2ccc(F)cc2)cc1	20.5% (active)	42.4%
O=C(OCC(=O)c1c[nH]c2ccccc12)c1ccc([N+](=O)[O-])s1	61.6% (active)	52.7%
COc1ccc(C(=O)N2N=C(c3ccccc3)CC2(O)C(F)(F)F)cc1 (stereo not drawn)	1.52% (inactive)	-2.76%
COc1cc(CNC23CC4CC(CC(C4)C2)C3)ccc1OCc1ccccc1	99.4% (active)	96.2%
Cc1cccc(Nc2nc(-c3ccccn3)cs2)n1	91.2% (active)	97.6%
CC1=CC(C)(C)Nc2ccc(OC(=O)c3cccnc3)cc21	9.4% (active)	36.8%
COC(=O)C(C)Oc1ccc2c(=O)c(Oc3ccccc3Br)coc2c1 (stereo not drawn)	59.3% (active)	82.3%
O=[n+]1c2ccccc2n([O-])c2ccccc21	98.3% (active)	98.8%
Cc1ccc(-c2[nH]c3ccccc3c2SCCNC(=O)c2cc3ccccc3oc2=O)cc1	-0.558% (inactive)	-17.6%
Cc1ccc(C)c(-c2cc(C(=O)Nc3nccs3)c3ccccc3n2)c1	-0.261% (inactive)	-26.2%
Cc1ccc(C(=O)Oc2cccc(NC(=O)c3ccccc3)c2)cc1C	0.632% (inactive)	1.38%
CC(NC(=O)Nc1cccc(C(F)(F)F)c1)C1CC2CCC1C2 (stereo not drawn)	98.8% (active)	99.4%
CCOCCOC(=O)COc1ccc2c(-c3ccccc3)cc(=O)oc2c1	64% (active)	89%
